The values that follow come from publication PMC5540273 (PLoS ONE, 2017).

Some test systems named below: STK36; STK39; SYK; SgK110; TAOK1; TAOK2; TAOK3; TBK1; TEC; TESK1; TGFBR1; TGFBR2; TIE1; TLK1; TLK2; TNIK; TNK1; TNK2.
What all share (conditions): concentration: 1 μM,replicates: in singlicate; n = 1
Another assay relates to T1, TAK1.
T1 construct: gene MAP3K7

Another assay relates to T2, TIE2.
T2 construct: gene TEK

SMILES strings stand for the structures.
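Also: KINOMEscan kinase panel screen.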

On to `CCNCC(Cc1ccccc1)NC(=O)c1cc(Br)c(-c2ccnc3[nH]ccc23)s1.Cl.Cl` (stereo not shown) [GSK1383280], for which the “%Inh” value with STK36 stood at 0%; with STK39, 0%; in the assay with SYK, 0%; with SgK110, 79%; in the assay on TAK1, 19%; in the assay on TAOK1, 54%. In addition, the “%Inh” value in the assay with TAOK2 was determined as 0%; in the assay with TAOK3, 15%; in the assay with TBK1 it was 26%; with TEC it was 0%; in the assay with TESK1 it was 24%; with TGFBR1, 0%. The “%Inh” value in the assay on TGFBR2 stood at 0%; in the assay with TIE1 it was 75%; with TIE2, 0%; with TLK1, 18%; with TLK2, 16%; in the assay on TNIK, 50%. Further, the results for the “%Inh” value in the assay with TNK1 and with TNK2 were 0% and 10%, respectively.

As to `Cl.c1ccc(Oc2ccc(Nc3ccnc4cc(-c5ccc(CN6CCNCC6)o5)ccc34)cc2)nc1` [GW567142], the “%Inh” value in the assay on STK36 is listed as 0%; with STK39 it was 1%; in the assay on SYK, 0%; in the assay with SgK110, 0%; in the assay with TAK1 it was 3%; with TAOK1, 0%. Besides, the “%Inh” value in the assay on TAOK2 stood at 0%; with TAOK3, 0%; in the assay on TBK1, 25%; in the assay with TEC, 26%; in the assay with TESK1, 0%; in the assay with TGFBR1 it was 21%. Also, the “%Inh” value with TGFBR2 was 0%; in the assay with TIE1 it was 0%; in the assay on TIE2, 0%; in the assay with TLK1, 9%; in the assay with TLK2, 1%; with TNIK it was 0%. Also, the “%Inh” value in the assay with TNK1 was 61%; in the assay on TNK2, 38%.

Regarding `COC(=O)c1cccc(NC(=O)NC2CCN(c3ccnc(Nc4cc(OC)c(OC)c(OC)c4)n3)C2)c1` (stereo not shown) [GSK1379767], the “%Inh” value worked out at 0% in the assay on STK36; 5% in the assay with STK39; 34% with SYK; 0% in the assay on SgK110; 12% with TAK1; 0% in the assay with TAOK1. Moreover, the “%Inh” value came out at 0% in the assay with TAOK2; 0% with TAOK3; 32% in the assay with TBK1; 0% in the assay on TEC; 19% with TESK1; 0% in the assay on TGFBR1. Further, the “%Inh” value is recorded as 0% in the assay on TGFBR2; 19% in the assay on TIE1; 4% with TIE2; 14% in the assay on TLK1; 15% in the assay on TLK2; 0% in the assay on TNIK. Besides, the “%Inh” value is given as 0% with TNK1 and 4% in the assay on TNK2.

As for `Cl.Cl.NC[C@H](CC1CCCCC1)NC(=O)c1ccc(-c2ccnc3[nH]ccc23)s1` [GSK1581428], the “%Inh” value was 0% in the assay on STK36; 7% in the assay on STK39; 20% with SYK; 95.3% in the assay with SgK110; 64% with TAK1; 87% in the assay on TAOK1. Besides, the “%Inh” value in the assay with TAOK2 is given as 0%; in the assay with TAOK3 it was 14%; in the assay on TBK1, 29%; in the assay on TEC, 0%; in the assay on TESK1, 0%; in the assay on TGFBR1 it was 0%. Besides, the “%Inh” value in the assay with TGFBR2 was 0%; in the assay with TIE1 it was 100%; in the assay on TIE2, 0%; with TLK1 it was 1%; with TLK2 it was 4%; in the assay on TNIK, 12%. Further, the “%Inh” value in the assay on TNK1 and in the assay on TNK2 was 0% throughout.

On to `COc1cc2ncn(-c3cc(OCC4CCCCC4)c(C(N)=O)s3)c2cc1OC` [GSK204559], for which the “%Inh” value in the assay with STK36 is 0%; in the assay on STK39, 7%; in the assay on SYK it was 35%; in the assay with SgK110, 0%; with TAK1, 96.5%; in the assay with TAOK1 it was 0%. In addition, the “%Inh” value was 0% with TAOK2; 0% in the assay on TAOK3; 26% in the assay on TBK1; 13% with TEC; 18% with TESK1; 0% in the assay on TGFBR1. For the same molecule, the “%Inh” value in the assay with TGFBR2 was 0%; with TIE1, 19%; in the assay with TIE2, 0%; in the assay with TLK1, 6%; in the assay on TLK2, 12%; in the assay on TNIK, 58%. The “%Inh” value in the assay with TNK1 was found to be 5%; in the assay with TNK2 it was 4%.

In the case of `CS(=O)c1ccc(-c2coc3ccc(-c4n[nH]c(=O)o4)cc23)cc1` (stereo not shown), the “%Inh” value in the assay on STK36 was determined as 0%; in the assay on STK39 it was 19%; with SYK, 0%; with SgK110, 0%; in the assay on TAK1 it was 30%; in the assay with TAOK1, 0%. Also, the “%Inh” value in the assay on TAOK2 stood at 3%; in the assay on TAOK3, 0%; in the assay on TBK1, 20%; with TEC, 0%; in the assay with TESK1, 0%; with TGFBR1, 24%. In addition, the “%Inh” value with TGFBR2 was 18%; in the assay on TIE1, 0%; in the assay on TIE2, 10%; in the assay on TLK1, 35%; in the assay with TLK2, 0%; with TNIK, 0%. Besides, the “%Inh” value with TNK1 and in the assay with TNK2 was 0% in each case.

On to `O=C(Nc1ccccc1)c1cccc(Oc2ccc3nccn3n2)c1`, for which the “%Inh” value in the assay with STK36 is listed as 5%; in the assay on STK39 it was 3%; in the assay with SYK it was 14%; with SgK110, 6%; in the assay with TAK1, 11%; in the assay with TAOK1, 5%. In addition, the “%Inh” value in the assay on TAOK2, in the assay on TAOK3, in the assay on TBK1, in the assay on TEC, in the assay on TESK1 and with TGFBR1 was 0% each time. Moreover, the “%Inh” value in the assay with TGFBR2 is listed as 0%; with TIE1, 94.1%; in the assay on TIE2 it was 0%; with TLK1, 100%; in the assay with TLK2, 0%; with TNIK, 0%. Also, the “%Inh” value with TNK1 is 33%; with TNK2, 0%.

Turning to `O=C(Nc1cccc(C(F)(F)F)c1)c1cccc(Oc2ccc3nccn3n2)c1`, the “%Inh” value was 0% in the assay on STK36; 2% in the assay with STK39; 14% in the assay on SYK; 26% with SgK110; 4% with TAK1; 4% with TAOK1. Moreover, the “%Inh” value was found to be 9% in the assay with TAOK2; 0% in the assay on TAOK3; 12% with TBK1; 7% in the assay with TEC; 7% with TESK1; 0% in the assay on TGFBR1. Further, the “%Inh” value in the assay with TGFBR2 came out at 0%; with TIE1, 39%; in the assay with TIE2 it was 0%; in the assay on TLK1, 3%; in the assay with TLK2, 0%; with TNIK, 0%. The “%Inh” value in the assay on TNK1 was 36%; in the assay with TNK2, 0%.

Consider `CS(=O)(=O)Nc1ccc(-c2ccnc3[nH]ccc23)cc1` [GSK993273], for which the “%Inh” value with STK36 is 0%; in the assay with STK39, 24%; in the assay with SYK, 52%; in the assay on SgK110 it was 0%; in the assay with TAK1, 33%; in the assay on TAOK1, 27%. In addition, the “%Inh” value with TAOK2 turned out to be 0%; in the assay on TAOK3, 0%; in the assay on TBK1, 10%; with TEC, 16%; with TESK1, 4%; in the assay with TGFBR1, 0%. In addition, the “%Inh” value turned out to be 0% in the assay on TGFBR2; 28% in the assay with TIE1; 3% in the assay with TIE2; 63% with TLK1; 63% in the assay with TLK2; 32% in the assay with TNIK. The figures for the “%Inh” value in the assay on TNK1 and with TNK2 were 0% and 14%, respectively.

Consider `COc1ccc(Nc2nccc(N3CCC(NC(=O)c4cccc(C#N)c4)C3)n2)cc1` (stereo not shown) [GSK1379730], for which the “%Inh” value with STK36 is given as 0%; in the assay on STK39 it was 0%; in the assay with SYK it was 19%; in the assay on SgK110 it was 0%; with TAK1, 0%; in the assay on TAOK1, 0%. Further, the “%Inh” value with TAOK2 came out at 0%; with TAOK3 it was 0%; in the assay with TBK1, 0%; in the assay on TEC, 0%; with TESK1, 46%; with TGFBR1, 0%. For the same molecule, the “%Inh” value with TGFBR2 is given as 0%; with TIE1, 16%; in the assay with TIE2, 5%; in the assay with TLK1, 0%; in the assay on TLK2, 0%; in the assay with TNIK, 0%. Moreover, the “%Inh” value in the assay on TNK1 is 0%; with TNK2, 11%.

Turning to `CN1CCN(CCNc2nc3cc(Oc4ccc(NC(=O)Nc5cc(C(F)(F)F)ccc5F)cc4)ccc3[nH]2)CC1.Cl.Cl` [GW768504], the “%Inh” value in the assay on STK36 is reported as 13%; with STK39 it was 0%; in the assay with SYK, 16%; in the assay on SgK110 it was 57%; in the assay with TAK1 it was 0%; with TAOK1, 0%. For the same molecule, the “%Inh” value with TAOK2 amounted to 38%; in the assay on TAOK3 it was 0%; with TBK1, 28%; with TEC, 0%; with TESK1 it was 0%; with TGFBR1, 6%. Further, the “%Inh” value with TGFBR2 is 4%; in the assay on TIE1, 89%; in the assay with TIE2, 60%; with TLK1, 0%; in the assay on TLK2 it was 2%; in the assay on TNIK, 0%. For the same molecule, the results for the “%Inh” value with TNK1 and in the assay with TNK2 were 30% and 0%, respectively.

Turning to `CN(c1ccccc1CNc1nc(Nc2ccc3c(c2)CC(=O)N3)ncc1C(F)(F)F)S(C)(=O)=O`, the “%Inh” value in the assay on STK36 is reported as 8%; with STK39 it was 0%; in the assay with SYK, 86%; in the assay with SgK110, 0%; in the assay with TAK1, 76%; in the assay with TAOK1, 92.7%. Besides, the “%Inh” value is reported as 6% in the assay with TAOK2; 86% in the assay on TAOK3; 48% in the assay on TBK1; 0% in the assay with TEC; 0% in the assay on TESK1; 0% in the assay with TGFBR1. Besides, the “%Inh” value in the assay with TGFBR2 is listed as 16%; in the assay on TIE1 it was 90.6%; in the assay on TIE2, 49%; in the assay on TLK1, 0%; in the assay on TLK2, 0%; with TNIK it was 1%. Also, the “%Inh” value turned out to be 83% in the assay on TNK1 and 53% in the assay with TNK2.

For `CCn1c(-c2nonc2N)nc2cncc(Br)c21` [SB-738004], the “%Inh” value in the assay with STK36 amounted to 0%; in the assay on STK39, 21%; in the assay on SYK, 8%; in the assay with SgK110 it was 0%; with TAK1, 68%; in the assay on TAOK1, 46%. Moreover, the “%Inh” value in the assay on TAOK2 is recorded as 1%; in the assay with TAOK3 it was 1%; in the assay on TBK1 it was 16%; in the assay on TEC, 0%; in the assay on TESK1 it was 19%; in the assay on TGFBR1, 0%. Also, the “%Inh” value was determined as 0% in the assay on TGFBR2; 0% with TIE1; 0% with TIE2; 9% in the assay with TLK1; 6% in the assay on TLK2; 18% in the assay on TNIK. For the same molecule, the “%Inh” value in the assay on TNK1 and in the assay with TNK2 was 0% in each case.

On to `O=C(NCC1CC1)c1ccc(-c2cc(C(=O)NC3CC3)ccc2F)cc1` [GW810445], for which the “%Inh” value with STK36 came to 0%; in the assay on STK39, 15%; with SYK, 17%; in the assay on SgK110, 51%; in the assay on TAK1, 4%; with TAOK1, 0%. In addition, the “%Inh” value in the assay with TAOK2 stood at 0%; in the assay with TAOK3 it was 0%; in the assay on TBK1, 26%; in the assay on TEC, 2%; in the assay with TESK1, 0%; in the assay with TGFBR1, 27%. Besides, the “%Inh” value with TGFBR2, in the assay with TIE1, in the assay with TIE2, in the assay on TLK1, with TLK2 and in the assay on TNIK was 0% throughout. Also, the “%Inh” value amounted to 30% in the assay with TNK1 and 0% with TNK2.
